Results filed as inconclusive are left out. Where a call stands in place of a potency, no number is given. Activity calls are given as the source filed them. Calls come from the whole dose curve; as a rule, active = well fitted inhibition curve with a large enough effect; inconclusive = small, poorly fitted or top-dose-only effect; inactive = no such curve, though single readings can be large or run the other way.

The values that follow come from PubChem BioAssay AID652015 (National Center for Advancing Translational Sciences (NCATS), 2013).

For this assay, the target named is Coelenterazine h 2-monooxygenase (Renilla reniformis) (UniProt P27652). As to the kind of experiment: qHTS Assay for Inhibitors of Sea Pansy Luciferase from the GSK Published Protein Kinase Inhibitor Set. Summed up: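 qHTS (roughly 60 uM down to 300 pM) against 1 nM Renilla luciferase, substrate coelenterazine h 5 uM, Tris acetate pH 7.5 buffer with NaCl, Tween-20 and BSA. Luminescence measured after an average 2 min incubation.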
Potency is the fitted concentration of half-maximal effect.

Sequence of Coelenterazine h 2-monooxygenase (Renilla reniformis) (P27652 whole entry, looked up): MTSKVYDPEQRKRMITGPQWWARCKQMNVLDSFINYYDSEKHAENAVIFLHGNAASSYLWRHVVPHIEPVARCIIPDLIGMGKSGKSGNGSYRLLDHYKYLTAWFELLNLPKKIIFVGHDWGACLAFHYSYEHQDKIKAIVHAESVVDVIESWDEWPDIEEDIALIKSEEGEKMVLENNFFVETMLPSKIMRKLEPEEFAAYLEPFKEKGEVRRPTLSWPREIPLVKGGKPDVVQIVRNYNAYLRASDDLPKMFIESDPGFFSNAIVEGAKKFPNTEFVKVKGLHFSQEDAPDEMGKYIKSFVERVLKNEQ

Take `c1ccc(-c2[nH]ncc2-c2ccnc(-c3ccc(OCCN4CCOCC4)cc3)c2)nc1`: the Potency entry is “inactive”.
The result for `O=C(Nc1n[nH]c2nc(-c3ccco3)ccc12)C1CC1` reads “inactive”; that for `CS(=O)(=O)CCNCc1ccc(-c2ccc3ncnc(Nc4ccc(OCc5ccccc5)c(Cl)c4)c3c2)o1`, “inactive”; that for `CN1CCN(C(=O)c2ccc(NC(=O)Nc3ccc(N(C)c4ccnc(Nc5ccc(CS(C)(=O)=O)cc5)n4)cc3)cc2)CC1`, “inactive”.
The result for `Fc1ccc(-c2cc(-c3cn[nH]c3-c3ccccn3)ccn2)cc1` reads “inactive”.
Take `FC(F)(F)CNc1nccc(-c2cnn3ncccc23)n1`: the Potency result was “inactive”.
Take `NC(=O)c1cccc(Nc2nccc(Nc3cccc(F)c3)n2)c1`: the Potency entry is “inactive”.
The result for `O=C(Nc1n[nH]c2cc(-c3cc(F)ccc3F)ccc12)C1CC1` reads “inactive”; that for `COC(=O)c1sc(-n2cnc3cc(OC)c(OC)cc32)cc1OCc1ccccc1C(F)(F)F`, “inactive”; that for `Nc1nonc1-c1nc2cnccc2n1C1CCCCC1`, “inactive”.
The result for `COc1cc(N2CCN(C(C)C)CC2)ccc1Nc1nc(Nc2ccc(F)cc2C(=O)NCC(O)CO)c2cc[nH]c2n1` (centres undefined) reads “inactive”; that for `COc1cc2ncn(-c3cc(OC(C)c4ccccc4Cl)c(C(N)=O)s3)c2cc1OC` (centres undefined), “inactive”; that for `CCn1c(-c2nonc2N)nc2c(C#CC(C)(C)O)ncc(OCC3CCNCC3)c21`, “inactive”.
The result for `Fc1cccc(COc2ccc(Nc3ncnc4sc(-c5cccs5)cc34)cc2Cl)c1` reads “inactive”; that for `Cc1cc(-c2ccco2)cc(C)c1C=Cc1cncc(-c2nn[nH]n2)c1`, “inactive”.
For `CC(C)COC(=O)c1ccc2[nH]c(O)c(C=Nc3ccc(S(N)(=O)=O)cc3)c2c1`, the Potency entry was “inactive”.
The result for `O=C(Nc1n[nH]c2cc(-c3ccc(F)cc3)ccc12)C1CC1` reads “inactive”; that for `O=C1NC(=O)C(c2ccccc2)=C1Nc1ccccc1`, “inactive”; that for `Nc1nccc(-c2c(-c3ccc(F)cc3)nn3cc(C(F)(F)F)ccc23)n1`, “inactive”.
The result for `O=C(Nc1ccc(Oc2ccc3nc(NC(=O)c4ccco4)[nH]c3c2)cc1)Nc1cc(C(F)(F)F)ccc1F` reads “inactive”; that for `CS(=O)(=O)CCN(CC#N)Cc1ccc(-c2ccc3ncnc(Nc4ccc(OCc5cccc(F)c5)c(Cl)c4)c3c2)o1`, “inactive”; that for `CCNC(=O)OC1CNC(C#Cc2cc3ncnc(Nc4ccc(OCc5cccc(F)c5)c(Cl)c4)c3s2)C1` (centres undefined), “inactive”.
Take `CN(C)CCOc1ccc(-c2cc(-c3ccc4c(c3)CCC4=NO)c(-c3ccncc3)o2)cc1`: the Potency result is “inactive”.
As for `COc1cccc(-n2ncc3c(NN=Cc4ccc(C(=O)NCCN(C)C)cc4)ncnc32)c1`, the Potency entry is “inactive”.
The entry for `CS(=O)(=O)CCNCc1nc(-c2ccc3ncnc(Nc4ccc(F)c(Cl)c4)c3c2)cs1` is “inactive”; for `COc1cc2ncn(-c3cc(OCc4ccccc4Cl)c(C(N)=O)s3)c2cc1OC` it is “inactive”; for `NC(=O)c1cc(-c2ccncc2)cc(-c2ccccc2)c1N` it is “inactive”.
The result for `Fc1cccc(COc2ccc(Nc3ncnc4sc(-c5ccco5)cc34)cc2Cl)c1` reads “inactive”; that for `CCc1nccc2c1nc(-c1nonc1N)n2CC`, “inactive”; that for `CS(=O)(=O)CCNCc1ccc(-c2ccc3ncnc(Nc4ccc(OCc5cccc(F)c5)c(C(F)(F)F)c4)c3c2)o1`, “inactive”.
The entry for `CNC(=O)c1cncc(C=Cc2c(C)cccc2C)c1` is “inactive”; for `CN1CCN(Cc2ccc(-c3cc4ncnc(Nc5ccc(OCc6cccc(F)c6)c(Cl)c5)c4s3)o2)CC1` it is 20.6 µM (active).
For the compound `CCC(=O)Nc1ccc(C)c(-c2ccc(C(=O)NCC3CC3)cc2)c1`, the Potency entry was “inactive”.
For `N#Cc1c(NC(=O)c2cccc3ccccc23)sc2c1CCCC2`, the Potency result is “inactive”.
The result for `CCn1cc(-c2ccnc3[nH]ccc23)c(-c2cccc(NC(=O)Nc3ccc(OCc4ccccc4)cc3)c2)n1` reads “inactive”; that for `O=C1Nc2ccc(C(=O)c3ccco3)cc2/C1=C/c1cc(Cl)c(O)c(Cl)c1`, 16.3 µM (active).
The entry for `COc1cc(C)c(N(C)C(=O)CN(C)C)cc1Nc1nc(Nc2cccc(F)c2C(N)=O)c2cc[nH]c2n1` is “inactive”; for `N#Cc1ccc(Oc2nccc(-c3c(-c4ccc(F)cc4)ncn3C3CCNCC3)n2)cc1` it is “inactive”.
Turning to `c1ccc(-c2nc3n(c2-c2ccc4c(c2)OCO4)CCC3)nc1`, the Potency result is “inactive”.
